Screening results from PubChem BioAssay.
NPR1 activator: GC-A (human) enzyme activation | P16066 | HEK293 GC-A cells, cGMP TR-FRET, EC30 ANP; 0% at EC30 ANP, 100% saturating ANP | activation, % at 10 µM | hit rate 0.14% among 370,000 | AID 1671463; in the data active means activation above about 40%
NPR2 activator: GC-B (human) receptor activation. HEK293-GC-B cells, CNP EC30, cGMP TR-FRET; 0% at EC30 CNP, 100% saturating CNP. activation, % at 10 µM. hit rate 0.11% among 370,000. AID 1920062;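 active means activation at 10 µM reaching about 35% in either raw or pattern-adjusted values, limit read from the data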
ADAM10 inh: inhibitors of human ADAM10 | O14672 | recombinant ADAM10, EDANS/DABCYL FRET peptide cleavage, 3 h | inhibition, % at 7 µM | hit rate 0.62% among 370,000 | AID 720582;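 active means inhibition above a per-campaign cutoff equal to the mean of compounds falling between control-based bounds plus 3 SD, cut at about 20% in these data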;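 further: 0% = DMSO wells while the 100% control is not disclosed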
ADAM17 inh: inhibits human ADAM17; hit rate 0.83% among 370,000; recombinant ADAM17, EDANS/DABCYL FRET peptide cleavage; P78536; inhibition, % at 6.95 µM;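 active means inhibition above the mean of compounds lying between control limits plus 3 SD, set per campaign, cut at about 8.5% in these data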;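 further: 0% = DMSO-only wells as the low control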
Target sequence (P78536 215-824 limits assumed): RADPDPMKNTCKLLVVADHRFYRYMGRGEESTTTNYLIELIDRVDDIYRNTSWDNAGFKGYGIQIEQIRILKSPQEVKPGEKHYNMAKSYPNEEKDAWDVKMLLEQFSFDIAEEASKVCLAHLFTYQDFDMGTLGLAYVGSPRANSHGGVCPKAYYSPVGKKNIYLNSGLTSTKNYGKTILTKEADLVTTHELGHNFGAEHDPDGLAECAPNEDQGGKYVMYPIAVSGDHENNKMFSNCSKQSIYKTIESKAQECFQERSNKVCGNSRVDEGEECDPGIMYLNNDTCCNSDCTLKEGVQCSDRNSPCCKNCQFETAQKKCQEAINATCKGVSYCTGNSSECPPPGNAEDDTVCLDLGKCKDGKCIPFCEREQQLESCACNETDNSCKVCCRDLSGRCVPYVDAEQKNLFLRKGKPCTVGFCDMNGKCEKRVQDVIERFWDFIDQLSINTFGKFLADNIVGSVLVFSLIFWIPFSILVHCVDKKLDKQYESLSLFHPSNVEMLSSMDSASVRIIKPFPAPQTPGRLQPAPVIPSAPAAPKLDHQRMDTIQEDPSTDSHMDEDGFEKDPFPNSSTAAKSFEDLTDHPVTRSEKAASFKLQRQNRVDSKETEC
FAS-TE inh: FAS thioesterase (human) inhibition | P49327 | recombinant FAS-TE, OMFH fluorogenic substrate, fluorescence endpoint | inhibition, % at 15 µM | hit rate 0.67% among 360,000 | AID 602261;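 active means compounds whose normalised, plate-corrected inhibition of enzyme fluorescence in the single-dose primary screen is 50% or more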;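 further: 0% = DMSO with enzyme and 100% = substrate without enzyme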
ADAM10 confirm: human ADAM10 inhibition, confirmation; inhibition, % at 6.95 µM; shares compounds with ADAM10 inh; ADAM10 QFRET peptide cleavage, EDANS fluorescence; hit rate 1% among 2,100;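 active means inhibition above about 20% chosen separately for each screening run, limit read from the data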;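 further: 0% = DMSO wells and 100% = marimastat wells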
ADAM17 counter: counter-screen for ADAM10 exosite inhibitors: inhibitors of human ADAM17 | AID 743214 | ADAM17 QFRET peptide cleavage, EDANS fluorescence | shares compounds with ADAM10 inh | hit rate 0.5% among 2,100 | inhibition, % at 6.95 µM;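 active means mean triplicate inhibition above the solvent-only control wells' mean plus 3 SD, cut at about 12% in these data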;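 further: 0% = DMSO wells and 100% = marimastat wells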
ADAM10 counter: ADAM10 inhibition, counter-screen for ADAM17 exosite hits; shares compounds with ADAM17 inh; recombinant ADAM10, EDANS/DABCYL FRET peptide cleavage, 3 h; inhibition, % at 6.95 µM; hit rate 47% among 2,900;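 active means mean inhibition over the triplicate runs exceeds the activity threshold set in the earlier primary screen, cut at about 20% in these data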;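 further: 0% = DMSO wells and 100% = marimastat wells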
ADAM17 confirm: human ADAM17 inhibition, confirmation; hit rate 65% among 2,900; recombinant ADAM17, EDANS/DABCYL QFRET peptide cleavage; inhibition, % at 6.95 µM; shares compounds with ADAM17 inh;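 active means mean inhibition across replicates above the hit cutoff set in the primary screen, cut at about 8.5% in these data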;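 further: 0% = DMSO wells and 100% = marimastat wells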
Numbers without * were called inactive; . = no result shown. Rows were chosen to be rich in hits. Some 2% of all compounds tested hit in one or more screens of this group.

SMILES | NPR1 activator | NPR2 activator | ADAM10 inh | ADAM17 inh | FAS-TE inh | ADAM10 confirm | ADAM17 counter | ADAM10 counter | ADAM17 confirm
COc1ccc(C(=O)OCC(=O)Nc2ccc(Cl)c(C(F)(F)F)c2)c(OC)c1OC | 5 | 1 | 20* | 8.7* | 27 | 3 | 1 | 23* | 13*
CCCCC(=O)N[C@H]1CC[C@@]23CCCN2C(=O)CCC[C@H]3[C@H]1C | 1 | -4 | 1 | -2 | . | . | . | . | .
O=S(Cc1cc(Oc2ccccc2)nc(-c2ccccc2)n1)c1ccccc1 (centres undefined) | -6 | -7 | 26* | 11* | 11 | 3 | 1 | 10 | 7
CCc1ccc(C2c3[nH]c4ccccc4c3CCN2C(=O)c2cc(C)nn2C)cc1 (centres undefined) | 4 | 8 | 23* | 13* | 25 | 7 | 3 | 16 | 10*
Cc1ccc(CNC(=O)CCS(=O)(=O)c2cc3c(cc2Br)CCN3C(=O)C2CC2)o1 | -16 | -11 | -3 | 2 | . | . | . | . | .
C[C@@H]1COc2cccc(NCCCN3CCOCC3)c2S(=O)(=O)N1 | 3 | 2 | -7 | -3 | . | . | . | . | .
Cc1ccc(C(=O)Nc2nnc(NC(=S)Nc3ccccc3)s2)cc1 | 4 | 0 | 24* | 9.2* | 5 | 12 | 4 | -9 | 3
O=C(CNCc1ccccc1[N+](=O)[O-])N1CCC2(CC1)OCCO2 | -3 | -5 | 0 | 0 | . | . | . | . | .
Cc1cc(C)c2nc(NCc3ccccc3O)sc2c1 | -4 | -8 | 11 | -3 | 17 | . | . | . | .
COc1ccc(C(=O)C2(C(=O)Nc3cc(C)cc(C)c3)CC(c3ccccn3)=NO2)cc1 (centres undefined) | -11 | -19 | 7 | 4 | . | . | . | . | .
COc1cccc(OC)c1C(=O)OCC(=O)Nc1ccc(OC(F)(F)F)cc1 | 3 | 1 | 27* | 10* | 14 | 2 | 0 | 2 | 6
COc1ccc(Nc2nc(N)nc(CSC(=S)N3CCN(c4ccccc4)CC3)n2)cc1 | -6 | 3 | 23* | 12* | 37 | 7 | 3 | 26* | 14*
CCN(CC)C(=O)CC[C@H]1CC[C@]2(CCCN(S(=O)(=O)C3CCCCC3)C2)O1 | 3 | 7 | 3 | 0 | . | . | . | . | .
Cn1c(=O)c2c(nc(N/N=C/c3cccs3)n2Cc2ccccc2)n(C)c1=O | 18 | 21 | -4 | 2 | 6 | . | . | . | .
CN(C)S(=O)(=O)c1cccc(NC(=O)CSc2nc3ccccc3n2-c2ccccc2)c1 | 2 | 3 | 20* | 10* | 28 | 7 | 2 | 24* | 13*
Cc1onc(-c2ccccc2)c1C(=O)OCC(=O)Nc1ccc(OC(F)(F)F)cc1 | -3 | -5 | 25* | 9.4* | 36 | 4 | 1 | 33* | 17*
Cc1cccc(C)c1OCC(O)Cn1c2ccccc2c2ccccc21 (centres undefined) | -18 | -17 | 20* | 12* | 36 | 17 | 5 | 21* | 13*
CCOC(=O)c1sc(SC)c2c1CCCC2=O | 2 | -2 | 15 | 9.3* | -6 | . | . | -5 | 0
CCN1CCN(S(=O)(=O)c2ccc(Cl)c(C(=O)N(C)Cc3ccc(F)cc3)c2)CC1 | 0 | -2 | -12 | -3 | -4 | . | . | . | .
CN(C)c1nc2c(c(=O)[nH]c(=O)n2C)n1CCCc1ccccc1 | 2 | -1 | 1 | -2 | -2 | . | . | . | .
Cc1ccc(C)c(OCC(=O)N(C)CC(=O)Nc2ccc(Cl)c(C(F)(F)F)c2)c1 | -6 | -3 | 23* | 8.8* | 28 | 4 | 0 | 31* | 17*
C=CCC[C@@H](Cc1ccc(F)cc1)C(=O)OC[C@@H](Cc1c[nH]c2ccccc12)NC(=O)[C@H](CC=C)CC(=O)N(CCO)Cc1ccccc1 | -4 | -14 | 40* | 17* | 18 | 13 | 3 | 69* | 26*
Cc1ccc(NC(=O)COC(=O)/C=C/c2cccc(Cl)c2)cc1S(=O)(=O)N1CCOCC1 | -5 | 4 | 29* | 9.5* | 41 | 5 | 2 | 26* | 15*
COc1ccccc1NS(=O)(=O)c1cccc(N2CC(O)=C(c3ccccc3)C2=N)c1 | -3 | -5 | 2 | 1 | 9 | . | . | . | .
C[C@@H]1ON(C)[C@H]2C[C@H]3c4[nH]c5cccc(-c6ccccc6)c5c4CCN3C[C@@H]12 | 3 | 0 | -319 | -85 | . | . | . | . | .
SMILES | NPR1 activator | NPR2 activator | ADAM10 inh | ADAM17 inh | FAS-TE inh | ADAM10 confirm | ADAM17 counter | ADAM10 counter | ADAM17 confirm
C=CC[C@H](CC(=O)N(CCO)Cc1ccccc1)C(=O)N[C@@H](COC(=O)[C@@H](CC=C)Cc1ccc(F)cc1)Cc1c[nH]c2ccccc12 | -6 | -5 | 37* | 14* | 16 | 7 | 3 | 45* | 25*
COc1cccc([C@@H](NC(=O)C(F)(F)F)[C@@H]2CCCC=C2c2ccccc2)c1 | -3 | -10 | 8 | 0 | . | . | . | . | .
Cc1cc(Cn2nc(-c3ccccc3)cc2C(=O)NCc2cccc(Br)c2)on1 | 8 | 8 | 37* | 11* | 31 | 7 | 4 | 24* | 16*
CC(O)(c1ccc(F)c(F)c1)c1nc(-c2cc3ccccc3o2)cs1 (centres undefined) | 3 | -4 | 27* | 9.6* | 42 | 12 | 3 | 36* | 18*
COC(=O)[C@]12C[C@H](CC(=O)NCc3cccc(C(F)(F)F)c3)C(=O)N(Cc3ccc(Cl)cc3Cl)C1=C[C@H](C(C)C)O[C@@H]2C1CC1 | -2 | 4 | -3 | -2 | . | . | . | . | .
O=C(CN1CCN(c2ccccc2O)CC1)Nc1cc(S(=O)(=O)N2CCCC2)ccc1Cl | -3 | -3 | 29* | 8.9* | 14 | 7 | 3 | 13 | 11*
CCNc1nc(Cl)nc(NNC(=O)C(C)Oc2ccccc2)n1 (centres undefined) | 1 | 5 | -8 | 0 | -8 | . | . | . | .
CC(C)(C)c1ccc(/C=N/OCC(=O)NCc2ccc(F)cc2)cc1 | -6 | -6 | 28* | 13* | 45 | 3 | 0 | 22* | 11*
Cc1c(C(=O)NCCC2=CCCCC2)oc2ccc(S(=O)(=O)N3CCC4(CC3)OCCO4)cc12 | -2 | 12 | 22* | 8.9* | 38 | 6 | 2 | 16 | 10*
